Rows were chosen to be rich in hits. Some 5.9% of all compounds tested hit in one or more screens of this group.
rCAG binder: binds r(CAG) RNA repeats. r(CAG) RNA repeat, TO-PRO-1 dye displacement fluorescence. inhibition, % at 3 µM. actives 1.3% (n = 370,000). AID 651821;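 active = inhibition above the plate cutoff, the mean of all test compounds on that plate plus 3 SD, cut at about 35% in these data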;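 note: 0% = DMSO alone and 100% = 100 µM mitoxantrone as full dye displacement; higher means more dye released from RNA so lower well fluorescence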
ABHD5 PLIN5 PPI: inhibitors of human ABHD5-perilipin-5 interaction | Q00G26+Q8WTS1 | Split G. princeps luciferase complementation, luminescence, 4 h | inhibition, % at 4 µM | actives 0.78% (n = 360,000);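 active = inhibition above the mean inhibition across every tested compound plus 3 SD, cut at about 22% in these data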;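 note: 0% = DMSO only wells and the 100% control is not disclosed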
ALR H2O2 inh: inhibitors of human sulfhydryl oxidase ALR; purified ALR, DTT oxidation, H2O2 HRP-luminol luminescence; inhibition, % (concentration not given with the values); actives 3.8% (n = 290,000);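 active = mean replicate inhibition above about 79%, with every replicate also reaching it, limit read from the data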
LANA-H2A inh: blocks KSHV LANA binding to histone H2A/H2B | cell-free LANA-H2A/H2B peptide, fluorescence polarization | inhibition, % (test concentration not listed) | actives 0.6% (n = 320,000) | Q9QR71; in the data active = inhibition mostly above about 10%, no sharp cut-off; inactive = mostly below about 6.7%
Target sequence (Q9QR71 whole entry, looked up): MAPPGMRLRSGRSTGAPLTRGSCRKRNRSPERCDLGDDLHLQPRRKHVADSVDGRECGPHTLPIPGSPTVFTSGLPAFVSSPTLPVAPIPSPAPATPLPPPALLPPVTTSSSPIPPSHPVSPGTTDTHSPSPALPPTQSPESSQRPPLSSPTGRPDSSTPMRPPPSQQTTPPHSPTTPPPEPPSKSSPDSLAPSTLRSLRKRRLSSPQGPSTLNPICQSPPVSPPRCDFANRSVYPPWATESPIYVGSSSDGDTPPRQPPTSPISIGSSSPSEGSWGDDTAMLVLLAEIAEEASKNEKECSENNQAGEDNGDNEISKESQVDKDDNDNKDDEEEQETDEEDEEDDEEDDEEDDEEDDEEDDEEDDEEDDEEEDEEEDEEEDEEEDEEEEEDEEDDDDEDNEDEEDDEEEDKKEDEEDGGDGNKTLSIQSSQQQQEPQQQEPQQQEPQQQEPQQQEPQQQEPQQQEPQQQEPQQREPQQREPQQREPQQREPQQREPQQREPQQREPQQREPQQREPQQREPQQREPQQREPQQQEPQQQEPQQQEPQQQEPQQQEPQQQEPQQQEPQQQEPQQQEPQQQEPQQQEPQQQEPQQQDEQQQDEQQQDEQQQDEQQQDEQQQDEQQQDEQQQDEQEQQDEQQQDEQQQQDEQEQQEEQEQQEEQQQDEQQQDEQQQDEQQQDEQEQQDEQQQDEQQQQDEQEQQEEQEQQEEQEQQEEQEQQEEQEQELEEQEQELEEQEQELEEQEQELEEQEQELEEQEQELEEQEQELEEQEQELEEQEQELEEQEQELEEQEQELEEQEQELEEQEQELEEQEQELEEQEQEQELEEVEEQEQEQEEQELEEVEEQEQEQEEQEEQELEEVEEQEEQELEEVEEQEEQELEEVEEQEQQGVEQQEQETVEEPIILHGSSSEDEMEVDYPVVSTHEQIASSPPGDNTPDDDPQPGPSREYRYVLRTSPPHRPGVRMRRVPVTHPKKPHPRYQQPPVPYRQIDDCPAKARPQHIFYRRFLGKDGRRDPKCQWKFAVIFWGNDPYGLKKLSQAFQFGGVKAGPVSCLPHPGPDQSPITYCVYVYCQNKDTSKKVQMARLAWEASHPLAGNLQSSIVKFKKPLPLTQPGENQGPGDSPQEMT
Rtt109 HAT inh: blocks Candida albicans Rtt109/Vps75 acetyltransferase activity; Q5AAJ8; purified Rtt109/Vps75, ThioGlo CoA-SH fluorescence, 4 h; inhibition, % at 34.9 µM; actives 0.16% (n = 330,000); AID 540336;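 active = inhibition of at least 50% in every replicate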
PRMT1 inh: inhibitors of human PRMT1; Q99873; recombinant PRMT1, activity-based probe fluorescence polarization; AID 652257; inhibition, % at 2.79 µM; actives 1.3% (n = 370,000);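 active = inhibition above about 21% made by adding two undisclosed values, limit read from the data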
Starred values were filed as active, the others as inactive; ? = inconclusive; . = no result given; + = active, no number.

SMILES	rCAG binder	ABHD5 PLIN5 PPI	ALR H2O2 inh	LANA-H2A inh	Rtt109 HAT inh	PRMT1 inh
CC(=O)c1cccc(CN2CCCC(C(=O)Nc3cccc(-n4cccn4)c3)C2)c1 (stereo not given)	-1	-2	-1	3	4	22*
C[C@H]1CN(c2ccc(N3CCN(C(=O)OC(C)(C)C)C[C@@H]3C)cc2C#N)CCN1Cc1ccccc1	4	.	.	.	.	-5
COc1ccc(N2C(=O)CSC2c2ccccc2[N+](=O)[O-])cc1 (stereo not given)	-2	-3	99*	+	-4	-2
Cc1ccc(CNC(=O)CS(=O)Cc2nc(-c3ccccc3Cl)oc2C)cc1 (stereo not given)	-5	-11	95*	1	-3	3
O=C(Nc1ccccc1)OCCN1CCN(Cc2ccccc2)CCC1=O	-4	3	-11	-3	-6	-1
O=[N+]([O-])c1cccc(-c2ccc(CN3CCN(c4ccccc4)CC3)o2)c1	4	-11	14	-2	2	6
Cc1ccc2nc(-c3cccc(Cl)c3)c(Cc3ccccc3C(F)(F)F)n2c1	3	.	.	.	.	2
COc1ccc(/C=N/N2CCOCC2)cc1O	1	-2	98*	3	-3	0
CCCNC(=O)CS(=O)Cc1nc(-c2ccccc2C)oc1C (stereo not given)	1	8	99*	9	5	2
O=c1c(OC2OC(CO)C(O)C(O)C2OC2OC(CO)C(O)C(O)C2O)c(-c2ccc(O)cc2)oc2cc(O)cc(O)c12 (stereo not given)	9	6	23	6	12	-1
CC(C(=O)NC1CCCC1)N(C(=O)c1snc(C(N)=O)c1N)c1ccc2c(c1)OCCO2 (stereo not given)	-2	10	96*	-1	19	0
Cc1cc(C)c(NC(=O)Cn2c(=O)n(Cc3ccco3)c(=O)c3ccccc32)c(C)c1	-2	43*	4	2	10	0
COc1ccccc1CNC(=O)CSC1=NCCS1	-2	-15	99*	3	-1	20
Cc1cccn2c(=O)c(/C=C(\C#N)C(=O)NC3CCS(=O)(=O)C3)c(Oc3ccccc3Cl)nc12 (stereo not given)	2	13	21	0	-37	8
Nc1c(C(=O)c2ccccc2)oc2ccc(Br)cc12	7	-9	-1	1	3	1
CC(NCC(=O)Nc1ccccc1C(=O)NC1CC1)c1cccc(C(F)(F)F)c1 (stereo not given)	-1	1	3	11*	-4	-1
CCCNC(=O)C1(C)CCCN(C(=O)COc2ccc(Cl)cc2Cl)C1 (stereo not given)	-1	9	.	.	.	-3
COc1cc(-c2nc3ccc4ccccc4c3c3c2CCC3)ccc1O	3	-6	96*	5	-1	0
Cc1cc2nc(CS)[nH]c2cc1C	16	-1	99*	-6	-1	13
O=C(O)c1ccc(N/N=C/C(Br)=C/c2ccccc2)cc1	16	9	98*	-1	47	7
COc1ccc(CNC(=O)C2CCN(S(=O)(=O)c3ccc4c(c3)NC(=O)C(C)S4)CC2)cc1 (stereo not given)	1	2	-1	-3	?	3
Cc1ccc(NC2=CC(=O)C(=O)c3ccccc32)cc1	5	-15	-35	-1	5	1
Cc1ccc(NC(=O)Nc2cccs2)cc1	8	-9	98*	-7	-9	0
COC(=O)[C@]12C[C@H](CC(=O)N3CCN(C(=O)C4CC4)CC3)C(=O)N(Cc3ccccc3)C1=C[C@H](C(C)C)O[C@@H]2C1CC1	1	.	.	.	.	2
Cc1ccc(-c2nnc(Nc3cccc(O)c3)c3ccccc23)cc1S(=O)(=O)NCCO	5	-1	64	-2	-5	5
SMILES	rCAG binder	ABHD5 PLIN5 PPI	ALR H2O2 inh	LANA-H2A inh	Rtt109 HAT inh	PRMT1 inh
COc1ccc(/C=N/Nc2cc(C)nc3ccc(OC)cc23)c(OC)c1	25	11	86*	5	7	-4
CCCC(=O)N1CCCC(C(=O)c2ccc(OC)c(OC)c2)C1 (stereo not given)	-9	-1	.	0	4	-4
O=c1c(OC2OC(CO)C(O)C(O)C2O)c(-c2ccc(O)c(O)c2)oc2cc(O)cc(O)c12 (stereo not given)	3	7	99*	2	3	10
CC(C)c1ccc(C(CC(=O)c2ccc(Cl)cc2)C(=O)O)cc1 (stereo not given)	45*	-8	45	1	16	-2
COCCn1c(=NC(=O)CSC(C)=O)sc2cc(OC)ccc21	0	-15	98*	5	5	-1
COc1c(OC)c(O)c2c(=O)cc(-c3c(O)cccc3O)oc2c1OC	12	-8	97*	-3	9	2
CCOc1ccccc1N(C)S(=O)(=O)c1ccc2c(c1)N(C(C)=O)CCO2	-4	1	47	-8	-5	-3
Cc1noc(C)c1COC(=O)c1cc(S(=O)(=O)N2CCOCC2)ccc1F	-1	5	-3	31*	-4	0
CCOC(=O)CS(=O)(=O)c1nc(-c2ccc(F)cc2)cc(C(F)(F)F)n1	.	53*	34	-3	-6	.
O=C(NC1CCCC1)C(c1ccc(F)cc1)N(C(=O)c1csnn1)c1ccccc1 (stereo not given)	-3	4	-2	4	52*	4
Cc1ccc(C)c(NC(=O)CNS(=O)(=O)c2ccc3[nH]c(=O)oc3c2)c1	4	.	.	.	.	2
COC(=O)Nc1ccc(OCc2ccccc2)cc1	-2	3	1	-3	-8	-4
COc1ccc(CN=C2NN=C(c3ccc(Cl)cc3)CS2)cc1	0	-11	-2	0	-3	7
COc1ccc(-c2nc(CS(=O)CC(=O)NCc3ccco3)c(C)o2)cc1 (stereo not given)	5	-5	99*	2	2	1
CCn1cc(C(=O)O)c(=O)c2cc(F)c(N3CCNCC3)cc21	.	-6	.	71*	4	.
O=CN1c2ccccc2CSc2ccccc21	-5	7	56	2	.	1
Cc1c(C(=O)N(C)C)sc2nc(-c3ccccn3)[nH]c(=O)c12	2	-3	-8	1	-5	8
O=C(/C=C\c1ccccc1)Nc1ccc(NC(=O)c2ccco2)cc1	-2	6	-2	2	8	-6
Cc1nn2c(NCCCN(C)C)c3c(nc2c1-c1ccccc1)CCCC3	-2	11	97*	4	-6	-1
O=C1N/C(=N\S(=O)(=O)Cc2ccccc2)S/C1=C/c1cc([N+](=O)[O-])ccc1O	71*	8	97*	1	.	1
O=C(Nc1ccc(F)cc1)c1cc(-c2ccccn2)nc2c(Cl)cccc12	2	0	-7	0	-1	4
COc1cccc(NC(=O)C2CC(=O)N=C(N)S2)c1 (stereo not given)	0	-1	-5	1	0	-1
Cc1ccc(NC(=O)CSCC(=O)N(C)CC(=O)Nc2cccc(F)c2)cc1	0	-9	99*	1	0	-1
Cc1ccc(CNc2nc3c([nH]2)c(=O)n(C)c(=O)n3C)cc1	-2	8	2	-2	9	3
COC(=O)[C@]12C[C@H](CC(=O)NCC3CCCCC3)C(=O)N(CCC3=CCCCC3)C1=C[C@H](C1CCCC1)O[C@@H]2C	8	.	.	.	.	3

Compound activity as filed in PubChem BioAssay.
